TDP1 cell CPT: qHTS for Inhibitors of human tyrosyl-DNA phosphodiesterase 1 (TDP1): qHTS in cells in presence of CPT | chicken DT40 Tdp1-/-;hTDP1 cells + 20 nM CPT, ATP luminescence, 48 h | AID 686979, 2013 | actives 12% (n = 420,000) | Potency, µM (doses to about 46.2 µM), without a hit: at the highest dose activity change, negative = growth inhibition, hits mostly inhibitors; also: potency is read from the fitted curve at half-maximal effect; % is scaled to controls: 0 for no effect and ±100 for the full control effect; nearly all actives have a fitted effect of over 55% in size
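Chicken DT40 Tdp1-/- cells stably complemented with human TDP1 were seeded at 400 cells/well in medium containing 20 nM camptothecin, exposed to pin-transferred compounds, and grown at 37 °C for at least 48 hr. Viability was read as ATP luminescence.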
TDP1 cell noCPT: qHTS for Inhibitors of human tyrosyl-DNA phosphodiesterase 1 (TDP1): qHTS in cells in absence of CPT | DT40 Tdp1-/- hTDP1 cells, no CPT, ATP luminescence, 48 h | Potency, µM (doses to about 46.2 µM), inactives show at the top dose activity change, negative = growth inhibition, hits mostly inhibitors | actives 15% (n = 420,000) | AID 686978, 2013; also: potency is read from the fitted curve at half-maximal effect; % is scaled to controls: 0 for no effect and ±100 for the full control effect; nearly all actives have a fitted effect of over 55% in size
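Luminescent ATP content (CellTiter-Glo) served as the growth readout. Knockout chicken DT40 cells expressing human TDP1 were exposed to compounds without camptothecin for a minimum 48 hr at 37 °C.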
D3 antag: qHTS of D3 Dopamine Receptor Antagonist: qHTS | D(3) dopamine receptor (Homo sapiens), P35462 | max response, negative = inhibition, % | actives 2.5% (n = 360,000) | D3R cells, DiscoveRx beta-arrestin luminescence, antagonist mode; stronger effect = lower value; in the data active = max response below about -50%; inconclusive = no clear call, values can overlap the other calls; also: % is scaled to controls: 0 for no effect and ±100 for the full control effect
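Cells expressing the human receptor were seeded at 1500 cells/well, incubated overnight at 37 degrees C in 5% CO2, then exposed to library compounds with dopamine controls for 90 minutes at 37 degrees C before luminescent detection.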
IL1B secr inh: qHTS for Inhibitors of Inflammasome Signaling: IL-1-beta AlphaLISA Primary Screen; actives 4.7% (n = 360,000); THP-1 LPS/ATP IL-1B secretion, AlphaLISA, 16 h; stronger effect = lower value; AID 743279, 2014; activity change, % at 57.5 µM; in the data active = activity change below about -50%; inconclusive = mostly about -30% to -49%; also: % is scaled to controls: 0 for no effect and ±100 for the full control effect
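Secreted IL-1B measured by AlphaLISA bead assay after 16 h compound exposure of THP-1 cells; compounds (final up to 57.5 uM) added 1 h before LPS (250 ng/mL) and ATP (1.25 mM) stimulation; lower signal means less secretion.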
ClpP mod: qHTS Assay for Activators of ClpP; ATP-dependent Clp protease proteolytic subunit (Bacillus subtilis (strain 168)), P80244; purified B. subtilis ClpP, FRET peptide cleavage, 20 min; Potency, µM (titrated, usually from 57.5 µM), without a hit: top-dose activity change, negative = active; actives 1.9% (n = 340,000); active = well fitted falling curve with a large enough effect; inconclusive = small, poorly fitted or top-dose-only effect; inactive = no such curve, though single readings can be large or run the other way; also: potency is read from the fitted curve at half-maximal effect; the source files actives as falling curves though it sought activators and does not explain the sign; nearly all actives have a fitted effect of over 65% in size
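ClpP 10 microg/mL final, pH 8 Tris/KCl buffer with BSA, glycerol, Tween-20; compound pinned in; FRET-FV substrate; RT 20 min; Ex320/Em430; ΔFRET vs ADEP 5.8 microM, DMSO, no enzyme.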
D3 ag: qHTS of D3 Dopamine Receptor Agonist: qHTS; D(3) dopamine receptor (Homo sapiens), P35462; actives 0.58% (n = 410,000); D3R DiscoveRx beta-arrestin cells, luminescence, 90 min; max activation, %; in the data active = max activation above about 30%; also: 0% is about no effect
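Agonist-mode cell screen: cells plated at 1500/well and incubated overnight at 37 °C, then exposed to library compounds for 90 min at 37 °C. Detection reagent was added for 30–60 min at room temperature, and luminescence was read.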
Active calls of the source: *; [ ] = remark or other dose. A selection: hits, their analogues and other compounds. The true share with any hit is near 21%. Unless noted, calls follow the shape of the dose curve; as a rule, active = well fitted inhibition curve with a large enough effect; inconclusive = small, poorly fitted or top-dose-only effect; inactive = flat fitted curve, though single readings scatter.

What do the screens show for `CNc1nc(-c2ccoc2)nc2ccccc12`?
TDP1 cell CPT: 1%; TDP1 cell noCPT: 0%

Results for COc1ccc(Cn2ccn(Cc3cccc(Cl)c3)c(=O)c2=O)cc1 ?
TDP1 cell CPT: inconclusive; TDP1 cell noCPT: -19%; ClpP mod: inconclusive; D3 ag: -18

What do the screens show for `O=S(=O)(Nc1ncccn1)c1ccc(NC(=S)NCCc2ccccc2)cc1`?
TDP1 cell CPT: 11%; TDP1 cell noCPT: 1%; D3 antag: 4; IL1B secr inh: 55; ClpP mod: 2%; D3 ag: -1

Results for Cn1nc(C(C)(C)C)cc1C(=O)O ?
TDP1 cell CPT: 0%; TDP1 cell noCPT: 0%; D3 antag: -2; IL1B secr inh: 3; ClpP mod: -1%; D3 ag: -3

How did COc1ccc(OC)c(/C=N/Nc2cc(C)nc(N3CCOCC3)n2)c1 do in these assays?
TDP1 cell CPT: inconclusive; TDP1 cell noCPT: 16µM*; D3 antag: 49; IL1B secr inh: 11; D3 ag: 19

Results for COc1ccc(CC(=O)N2CCN(c3ccccn3)CC2)cc1OC ?
TDP1 cell CPT: -17%; TDP1 cell noCPT: -6%; D3 antag: 16; IL1B secr inh: 13; ClpP mod: 22µM*; D3 ag: 1

What do the screens show for `O=C(CSc1ccccc1)NCC1(N2CCCCC2)CCCCC1`?
TDP1 cell CPT: inconclusive; TDP1 cell noCPT: inconclusive; D3 antag: inconclusive; IL1B secr inh: 3; ClpP mod: 0%; D3 ag: -20

What do the screens show for `CCOc1ccc(C(C)=O)cc1N1C(=O)C2C3C=CC(C3)C2C1=O` (centres undefined)?
TDP1 cell CPT: -4%; TDP1 cell noCPT: -6%; D3 antag: 23; IL1B secr inh: -5; ClpP mod: -3%; D3 ag: 1

What do the screens show for `CCOc1cccc2cc(-c3csc(NC(=O)CCC(=O)N4CCC(C)CC4)n3)c(=O)oc12`?
TDP1 cell CPT: inconclusive; TDP1 cell noCPT: 16µM*; D3 antag: 14; IL1B secr inh: -2; ClpP mod: inconclusive; D3 ag: -1

How did Cc1csc(N(C(=O)Cc2ccccc2F)c2ccccc2)n1 do in these assays?
TDP1 cell CPT: inconclusive; TDP1 cell noCPT: 23µM*; D3 antag: -18; IL1B secr inh: -4; ClpP mod: 1%; D3 ag: 7

What do the screens show for `Cc1nn(C(=O)c2cccc([N+](=O)[O-])c2C)c(C)c1S(=O)(=O)N1CCCCCC1`?
TDP1 cell CPT: -22%; TDP1 cell noCPT: -7%; ClpP mod: -2%; D3 ag: 3

How did NC(=O)C1(N2CCCCC2)CCN(CC(=O)Nc2ccccc2Sc2ccccc2)CC1 do in these assays?
TDP1 cell CPT: inconclusive; TDP1 cell noCPT: inconclusive; D3 antag: 9; IL1B secr inh: -79*; ClpP mod: 0%; D3 ag: 3

Results for Cc1cc(C)cc(Nc2ncnc3c2nc2n3CCCC2)c1 ?
TDP1 cell CPT: 9.2µM*; TDP1 cell noCPT: 9.2µM*; ClpP mod: -5%; D3 ag: 1

What do the screens show for `CCOc1cc(CNCc2ccncc2)cc(Br)c1OCc1ccc(F)cc1`?
TDP1 cell CPT: 10µM*; TDP1 cell noCPT: 11µM*; D3 antag: 27; IL1B secr inh: -84*; ClpP mod: 0%; D3 ag: 6

Results for O=C(CCCC(=O)N(c1ccc(F)cc1)C(C(=O)NC1CCCC1)c1ccc(O)cc1)Nc1ccccn1 (centres undefined) ?
TDP1 cell CPT: inconclusive; TDP1 cell noCPT: inconclusive; D3 antag: -22; IL1B secr inh: -20; D3 ag: -15

Results for O=C(NCCCCc1ccccc1)c1nn(-c2ccccc2)nc1CO ?
TDP1 cell CPT: -16%; TDP1 cell noCPT: -16%; ClpP mod: inconclusive; D3 ag: 4

How did COc1ccc(S(=O)(=O)Nc2cc(C)cc(C)n2)c2ccccc12 do in these assays?
TDP1 cell CPT: -24%; TDP1 cell noCPT: -18%; D3 antag: 2; IL1B secr inh: 4; ClpP mod: -23%; D3 ag: 4

What do the screens show for `COc1cc(NC(=O)c2ccc(F)cc2)c(OC)cc1NC(=O)CN1CCCCC1`?
TDP1 cell CPT: inconclusive; TDP1 cell noCPT: 16µM*; D3 antag: 10; IL1B secr inh: -68*; ClpP mod: 2%; D3 ag: 1

What do the screens show for `O=C(NNc1nc(-c2ccc(Br)cc2)cs1)c1ccco1`?
TDP1 cell CPT: 18µM*; TDP1 cell noCPT: 16µM*; D3 antag: 3; IL1B secr inh: -2; ClpP mod: 1%; D3 ag: 5

How did O/N=C1/CC/C(=N\O)c2nn(-c3ccccc3)nc21 do in these assays?
TDP1 cell CPT: 15µM*; TDP1 cell noCPT: 9.2µM*; D3 antag: -2; IL1B secr inh: -65*; ClpP mod: -10%; D3 ag: -1

What do the screens show for `O=C1C=CC(=O)c2c(O)c(Cl)c(Cl)c(O)c21`?
TDP1 cell CPT: inconclusive; TDP1 cell noCPT: 2.1µM*

Results for COc1ccc(O)c(/C=N/Nc2nc(Nc3ccccc3)nc(-n3nc(C)cc3C)n2)c1 ?
TDP1 cell CPT: 0.58µM*; TDP1 cell noCPT: 0.52µM*; D3 antag: -117*; IL1B secr inh: -23; ClpP mod: -2%; D3 ag: -39

What do the screens show for `CCc1ccc(NC(=O)CC2C(=O)N(c3cccc(OC)c3)C(=O)N2C2CCCC2)cc1` (centres undefined)?
TDP1 cell CPT: 16µM*; TDP1 cell noCPT: inconclusive; ClpP mod: -1%; D3 ag: -11

What do the screens show for `Cc1ccccc1OCC(=O)N/N=C/c1ccc(Sc2nc3ccccc3s2)o1`?
TDP1 cell CPT: inconclusive; TDP1 cell noCPT: 16µM*; D3 antag: 3; IL1B secr inh: -24; ClpP mod: -7%; D3 ag: 0

What do the screens show for `COCC1CCN(C(=O)c2cc(COc3ccc(-n4cncn4)cc3)on2)CC1`?
TDP1 cell CPT: inconclusive; TDP1 cell noCPT: -19%; D3 antag: 4; IL1B secr inh: 26; ClpP mod: 2%; D3 ag: 2

Screening data from PubChem.
